# Results taken from PMC12820563, “FoxP3 forms a head-to-head dimer in vivo and stabilizes its multimerization on adjacent microsatellites”.
# The full ranking holds about 16,000 sequences; the median of “rpm ratio (pull-down/input)” is about 0.94, and the highest 2% start at about 1.7. The sample as a whole holds a higher share of the highest values than the screen did.
# Biological target: T1, MBP-FoxP1dN (Mus musculus, UniProt P58462 326-579)
# T1 sequence: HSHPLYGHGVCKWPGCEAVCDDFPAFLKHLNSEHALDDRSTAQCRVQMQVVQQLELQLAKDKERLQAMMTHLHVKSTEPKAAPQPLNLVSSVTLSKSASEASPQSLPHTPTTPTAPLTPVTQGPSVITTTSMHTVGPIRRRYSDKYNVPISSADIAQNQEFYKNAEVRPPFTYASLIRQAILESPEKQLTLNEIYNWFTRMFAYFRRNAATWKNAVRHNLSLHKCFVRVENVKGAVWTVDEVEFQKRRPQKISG
# Test: PD-seq (MBP pull-down with sequencing); 20 mM Tris-HCl pH 7.5, 100 mM NaCl, 1.5 mM MgCl2, 0.4 uM protein, 0.1 uM dsDNA library, 30 min, room temperature, amylose pull-down; high values mean tight binding
# Details: protein: recombinant; tags: His6-MBP; chain copies: 2; dsDNA, one strand shown
# Method in brief: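 A fragment of mouse FoxP3 or FoxP1 without its N-terminus, carrying a His6-MBP tag and produced in E. coli, was combined at 0.4 µM with a 0.1 µM degenerate double-stranded DNA library filled in with Klenow. The mixture sat for 30 min at room temperature in Tris pH 7.5 buffer containing NaCl and MgCl2. Protein–DNA complexes were captured on amylose resin, washed three times, and the DNA was freed with proteinase K, barcoded by PCR and sequenced on Illumina. Binding is expressed as reads-per-million enrichment of pull-down over input, with replicates pooled.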
row,Sequence,binding signal
1,GATGATTGTTCTCCCAGCTGATGAATTTTGTATGTCGAGTAAACAAATTTTCCTAATCTTTCTGTTCAAGCGCCATCTAC,1.54 RPM ratio (pull-down/input)
2,GATGATTGTTCTCCCAGCTGATGAATTGCTCGAGTCGAGTAAACAAATTTTCCTAATCTTTCTGTTCAAGCGCCATCTAC,0.899 RPM ratio (pull-down/input)
3,GATGATTGTTCTCCCAGCTGATGAATTAAAAATATCGAGTAAACAAATTTTCCTAATCTTTCTGTTCAAGCGCCATCTAC,1.35 RPM ratio (pull-down/input)
4,GATGATTGTTCTCCCAGCTGATGAATTTGATGCGTCGAGTAAACAAATTTTCCTAATCTTTCTGTTCAAGCGCCATCTAC,1.13 RPM ratio (pull-down/input)
5,GATGATTGTTCTCCCAGCTGATGAATTAAAGCGCTCGAGTAAACAAATTTTCCTAATCTTTCTGTTCAAGCGCCATCTAC,0.953 RPM ratio (pull-down/input)
6,GATGATTGTTCTCCCAGCTGATGAATTGCATTTATCGAGTAAACAAATTTTCCTAATCTTTCTGTTCAAGCGCCATCTAC,1.77 RPM ratio (pull-down/input)
7,GATGATTGTTCTCCCAGCTGATGAATTTATGATGTCGAGTAAACAAATTTTCCTAATCTTTCTGTTCAAGCGCCATCTAC,1.51 RPM ratio (pull-down/input)
8,GATGATTGTTCTCCCAGCTGATGAATTCTTTGTTTCGAGTAAACAAATTTTCCTAATCTTTCTGTTCAAGCGCCATCTAC,1.23 RPM ratio (pull-down/input)
9,GATGATTGTTCTCCCAGCTGATGAATTGATTATGTCGAGTAAACAAATTTTCCTAATCTTTCTGTTCAAGCGCCATCTAC,1.31 RPM ratio (pull-down/input)
10,GATGATTGTTCTCCCAGCTGATGAATTGGCTTTCTCGAGTAAACAAATTTTCCTAATCTTTCTGTTCAAGCGCCATCTAC,0.862 RPM ratio (pull-down/input)
11,GATGATTGTTCTCCCAGCTGATGAATTTGTTTTCTCGAGTAAACAAATTTTCCTAATCTTTCTGTTCAAGCGCCATCTAC,2.32 RPM ratio (pull-down/input)
12,GATGATTGTTCTCCCAGCTGATGAATTCAGATATTCGAGTAAACAAATTTTCCTAATCTTTCTGTTCAAGCGCCATCTAC,1.01 RPM ratio (pull-down/input)
13,GATGATTGTTCTCCCAGCTGATGAATTTCCTATTTCGAGTAAACAAATTTTCCTAATCTTTCTGTTCAAGCGCCATCTAC,0.887 RPM ratio (pull-down/input)
14,GATGATTGTTCTCCCAGCTGATGAATTGTAAAAGTCGAGTAAACAAATTTTCCTAATCTTTCTGTTCAAGCGCCATCTAC,0.943 RPM ratio (pull-down/input)
15,GATGATTGTTCTCCCAGCTGATGAATTGTACAAATCGAGTAAACAAATTTTCCTAATCTTTCTGTTCAAGCGCCATCTAC,1.35 RPM ratio (pull-down/input)
16,GATGATTGTTCTCCCAGCTGATGAATTCCTGTTATCGAGTAAACAAATTTTCCTAATCTTTCTGTTCAAGCGCCATCTAC,1.65 RPM ratio (pull-down/input)

row,Sequence,binding signal
1,GATGATTGTTCTCCCAGCTGATGAATTCTAAATATCGAGTAAACAAATTTTCCTAATCTTTCTGTTCAAGCGCCATCTAC,1.76 RPM ratio (pull-down/input)
2,GATGATTGTTCTCCCAGCTGATGAATTTTTTTGGTCGAGTAAACAAATTTTCCTAATCTTTCTGTTCAAGCGCCATCTAC,0.952 RPM ratio (pull-down/input)
3,GATGATTGTTCTCCCAGCTGATGAATTCAAGATATCGAGTAAACAAATTTTCCTAATCTTTCTGTTCAAGCGCCATCTAC,0.908 RPM ratio (pull-down/input)
4,GATGATTGTTCTCCCAGCTGATGAATTATTTTATTCGAGTAAACAAATTTTCCTAATCTTTCTGTTCAAGCGCCATCTAC,1.22 RPM ratio (pull-down/input)
5,GATGATTGTTCTCCCAGCTGATGAATTATTATGTTCGAGTAAACAAATTTTCCTAATCTTTCTGTTCAAGCGCCATCTAC,1.69 RPM ratio (pull-down/input)
6,GATGATTGTTCTCCCAGCTGATGAATTAGCGACCTCGAGTAAACAAATTTTCCTAATCTTTCTGTTCAAGCGCCATCTAC,0.762 RPM ratio (pull-down/input)
7,GATGATTGTTCTCCCAGCTGATGAATTTATGATATCGAGTAAACAAATTTTCCTAATCTTTCTGTTCAAGCGCCATCTAC,1.33 RPM ratio (pull-down/input)
8,GATGATTGTTCTCCCAGCTGATGAATTGATGACTTCGAGTAAACAAATTTTCCTAATCTTTCTGTTCAAGCGCCATCTAC,0.994 RPM ratio (pull-down/input)
9,GATGATTGTTCTCCCAGCTGATGAATTTCACTAGTCGAGTAAACAAATTTTCCTAATCTTTCTGTTCAAGCGCCATCTAC,0.76 RPM ratio (pull-down/input)
10,GATGATTGTTCTCCCAGCTGATGAATTTACTTCTTCGAGTAAACAAATTTTCCTAATCTTTCTGTTCAAGCGCCATCTAC,1.33 RPM ratio (pull-down/input)
11,GATGATTGTTCTCCCAGCTGATGAATTTTTAATATCGAGTAAACAAATTTTCCTAATCTTTCTGTTCAAGCGCCATCTAC,1.24 RPM ratio (pull-down/input)
12,GATGATTGTTCTCCCAGCTGATGAATTAATAATATCGAGTAAACAAATTTTCCTAATCTTTCTGTTCAAGCGCCATCTAC,1.51 RPM ratio (pull-down/input)
13,GATGATTGTTCTCCCAGCTGATGAATTCTGTACTTCGAGTAAACAAATTTTCCTAATCTTTCTGTTCAAGCGCCATCTAC,0.932 RPM ratio (pull-down/input)
14,GATGATTGTTCTCCCAGCTGATGAATTTGACTATTCGAGTAAACAAATTTTCCTAATCTTTCTGTTCAAGCGCCATCTAC,0.903 RPM ratio (pull-down/input)
15,GATGATTGTTCTCCCAGCTGATGAATTCCACAGTTCGAGTAAACAAATTTTCCTAATCTTTCTGTTCAAGCGCCATCTAC,0.831 RPM ratio (pull-down/input)
